Source: PubChem (National Center for Advancing Translational Sciences (NCATS))
LmPK inh: qHTS Assay for Inhibitors of Leishmania Mexicana Pyruvate Kinase (LmPK) | Q27686 | purified LmPK, Kinase-Glo ATP luminescence, 1 h | Potency, µM (doses to about 57.5 µM), hits mostly inhibitors | actives 0.37% (n = 290,000) | AID 1721, 2009
Target sequence (Q27686 whole entry, looked up): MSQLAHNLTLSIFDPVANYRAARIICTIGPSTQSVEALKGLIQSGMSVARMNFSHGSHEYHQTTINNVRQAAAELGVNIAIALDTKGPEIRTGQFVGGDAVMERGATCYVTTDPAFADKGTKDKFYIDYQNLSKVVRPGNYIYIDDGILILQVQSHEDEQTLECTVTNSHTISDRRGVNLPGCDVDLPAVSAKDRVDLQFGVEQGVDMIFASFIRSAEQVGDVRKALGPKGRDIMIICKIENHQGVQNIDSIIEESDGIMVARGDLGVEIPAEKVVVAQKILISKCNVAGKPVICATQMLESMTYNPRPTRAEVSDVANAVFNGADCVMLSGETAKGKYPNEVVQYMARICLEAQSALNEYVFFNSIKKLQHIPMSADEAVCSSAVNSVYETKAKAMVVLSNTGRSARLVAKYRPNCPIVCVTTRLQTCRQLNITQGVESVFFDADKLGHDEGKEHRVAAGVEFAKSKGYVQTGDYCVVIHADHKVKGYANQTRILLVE
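Kinase-Glo luminescence read after 1 h RT reaction of 0.1 nM LmPK with 0.5 mM PEP and 0.1 mM ADP. Activity scaled between uninhibited and enzyme-free controls.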
Shiga toxin inh: A qHTS for Small Molecule Inhibitors of Shiga Toxin; inhibition, % at 38.7 µM; Vero cells, Shiga toxin protein synthesis inhibition reporter; AID 2315, 2010; actives 9.2% (n = 290,000); in the data active = inhibition mostly above about 28%, no sharp cut-off; inactive = mostly below about 43%
Tb PYK inh: qHTS of Trypanosoma Brucei Inhibitors | pyruvate kinase (Trypanosoma brucei), Q57TT1 | actives 0.12% (n = 410,000) | AID 624173, 2012 | TbPYK enzyme, Kinase-Glo Plus ATP luminescence, 45 min | Potency, µM (top dose mostly 76.8 µM), most hits filed as inhibitors; also: nearly all actives have a fitted effect of over 50% in size
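Glycolytic pyruvate kinase of T. brucei was incubated with substrate, test compound and 130 uM ADP for 45 minutes at room temperature. Luminescent Kinase-Glo Plus signal was measured after 10 minutes.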
Cycloheximide cs: Cycloheximide Counterscreen for Small Molecule Inhibitors of Shiga Toxin | cell reporter, cycloheximide protein synthesis inhibition counterscreen | max response, % | actives 12% (n = 300,000); in the data active = max response mostly above about 13%, no sharp cut-off; inactive = mostly below about 14%; also: read at 38.3 µM for the half of the compounds with a filed dose
RE007 growth inh: qHTS Assay for Inhibitors of the HIV-1 protein Vpr; S. pombe RE007 Vpr strain, BacTiter-Glo ATP luminescence, 24 h; actives 0.21% (n = 360,000); Potency, µM (series often up to 92.2 µM), most hits filed as inhibitors; active = well fitted falling curve with a large enough effect; inconclusive = small, poorly fitted or top-dose-only effect; inactive = no such curve, though single readings can be large or run the other way; also: nearly all actives have a fitted effect of over 50% in size
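Fission yeast RE007 carrying one integrated HIV-1 vpr copy, seeded at OD 0.01 in PMG+AL medium with 23 nL pinned compound. Grown 24 h at 30 degrees; viability read by BacTiter-Glo luminescence after 5 min.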
FBPA Giardia inh: qHTS Assay for Inhibitors of Fructose-1,6-bisphosphate Aldolase from Giardia Lamblia | AID 2451, 2010 | A8B2U2 | Potency, µM (titrated, usually from 59.6 µM), most hits filed as inhibitors | actives 0.71% (n = 290,000) | purified Giardia FBPA; also: nearly all actives have a fitted effect of over 55% in size
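40 nM FBPA preincubated 10 min at RT with compound (up to 57.5 uM final), then substrate plus GAPDH/TPI/NAD/arsenate coupling and diaphorase/resazurin added. Fluorescence read after 20 min at RT, 525/598 nm.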
Hits are given with their value; - = inactive; ? = inconclusive; . = no result given; + = active, no number; [ ] = another dose, or the depositor's remark. This is one part of a sample in which hits are shown more often than they occur. Unless noted, calls follow the shape of the dose curve; as a rule, active = well fitted curve in the direction sought with a large enough effect; inconclusive = small, poorly fitted or top-dose-only effect, or another doubt; inactive = no such curve, though single readings can be large; an effect the other way counts as inactive or inconclusive.

SMILES | LmPK inh | Shiga toxin inh | Tb PYK inh | Cycloheximide cs | RE007 growth inh | FBPA Giardia inh
O=C(O)c1ccc(NS(=O)(=O)/C=C/c2ccccc2)cc1 | - | - | - | - | - | -
COc1cc2nc(NCCc3cccc(C)c3)n3nc(-c4ccccc4)nc3c2cc1OC | . | . | - | . | . | .
S=C(NCC1CCCO1)Nc1cccc(Cl)c1 (centres undefined) | - | - | - | - | - | -
O=C(C1CCN(C2CC(=O)N(c3cccc(Cl)c3)C2=O)CC1)N1CCCCCC1 (centres undefined) | - | - | - | - | 7.1µM | -
O=C(CCC(=O)Nc1ccccc1)N/N=C/c1ccncc1 | - | - | - | 23 | - | -
CN(C)c1ccc(/C=C(\C#N)C(=O)c2ccccc2)cc1 | ? | - | - | 14 | - | -
CC(C)(O)C#Cc1ccc(C(=O)NCCC(=O)O)s1 | - | - | - | - | - | -
COC(=O)c1cc2oc3ccccc3c2n1CC(=O)Nc1ccc(C)c(F)c1 | . | . | - | . | . | .
O=C(c1cc2ccccc2o1)N1CCOCC1 | . | . | - | . | - | .
O=C(Nc1ccc(F)cc1)c1ccc2snnc2c1 | - | 52 | - | 29 | - | -
CN(Cc1ccccc1)C(=O)c1ccc2sc([C@H]3C[C@H](O)[C@@H](CO)O3)nc2c1 | . | . | - | . | -[18.4 µM] | .
COC(=O)c1cc2oc3ccccc3c2n1Cc1c(F)cccc1Cl | . | . | - | . | . | .
CCC(=O)N1CCN(c2nc(-c3ccc(Cl)cc3)cs2)CC1 | - | 62.5 | - | 35.4 | ? | -
COc1ccc2c(c1)CCc1c(C(=O)Nc3c(C)nn(Cc4ccc(C)cc4)c3C)noc1-2 | . | . | - | . | . | .
Cc1ccc(C)c(OCc2cc(C(=O)N3CC[C@@H]4CCCC[C@H]4C3)no2)c1 | - | 105 | - | 33 | - | .
COC(=O)c1c(SC)nc2ccccc2c1OCc1ccccc1Cl | . | . | - | . | . | .
CCn1c(=O)c2c(nc3n2CCN3c2ccc(OC)cc2)n(C)c1=O | . | . | - | . | . | .
O=C(NS(=O)(=O)Nc1ccccn1)c1c[nH]c2ccccc12 | - | - | - | - | - | -
O=C(O)COc1ccc2occ(C(=O)c3ccccc3)c2c1 | - | - | - | - | - | -
O=c1oc(Nc2ccc(F)cc2)nc2ccccc12 | - | 81.2 | - | 16.8 | ? | -
Cn1c(N)c(C(=O)COC(=O)c2ccccn2)c(=O)n(C)c1=O | - | - | - | - | - | -
Nc1nc2ccccc2n1/N=C/c1ccc(-c2ccccc2)o1 | - | 72.3 | - | 25.0 | - | -
Cc1cc(N/N=C/c2ccccc2)nc(NCc2ccccc2)n1 | - | - | - | 24.0 | - | -
Cc1nc2ccc(S(=O)(=O)Nc3ccc(-c4nc5cccnc5s4)cc3)cc2s1 | - | 49.1 | - | 36.6 | - | -
COc1ccc(C2Nc3ccccc3C(=O)N2c2ccc(C)cc2)cc1Cn1nnc2ccccc21 (centres undefined) | - | 53 | - | 51 | - | -
SMILES | LmPK inh | Shiga toxin inh | Tb PYK inh | Cycloheximide cs | RE007 growth inh | FBPA Giardia inh
Cc1c(C(=O)NCc2ccco2)oc2ccc(Br)cc12 | . | . | - | . | - | .
CCOC(=O)COc1ccc(C)cc1C(=O)c1ccn2nc(-c3ccc(F)cc3)cc2n1 | . | . | - | . | . | .
Cc1ccc(NC(=O)NC(=O)N(c2ccccc2)S(C)(=O)=O)cc1 | - | 50 | - | 27 | - | -
Cc1cc2c(s1)c1cnn(Cc3ccc(F)c(F)c3F)c(=O)c1n2C | . | - | . | - | . | .
CC1CC=CC2C1C(=O)N(Cc1ccccc1)C2c1ccc2ccccc2c1 (centres undefined) | . | - | . | - | . | -
O=C(N/N=C\c1cn(-c2ccccc2)nc1-c1ccccc1)c1ccc(Br)o1 | - | 80 | - | 14 | - | -
CCc1ccc(NC(=O)CN2C(=O)C3(SCC(=O)N3c3ccccc3)c3ccccc32)cc1 (centres undefined) | . | . | - | . | . | .
Cc1ccc2oc(C(=O)NC3CCS(=O)(=O)C3)c(C)c2c1 (centres undefined) | - | 35 | - | 30 | - | -
O=C(NCCS(=O)(=O)N1CCCCC1)c1ccc2c(c1)OCO2 | . | . | - | . | - | .
C/C(CC(=O)Nc1ccc(OCc2ccccc2)cc1)=N\NC(=O)C(=O)Nc1ccccc1C | - | 65 | - | 26 | - | -
Cc1ccc(C(=O)ONC(=O)c2ccc(Cl)cc2)cc1[N+](=O)[O-] | - | 34 | - | 21 | - | -
COc1ccc(/C=C/c2c(-c3ccc(OC)cc3)oc3cccnc23)cc1 | - | 31.0 | - | 16.1 | - | -
COc1c(C(=O)NCCSC(C)(C)C)ccc2ccccc12 | - | 39 | - | 13 | - | -
O=C(NCCCN1CCc2ccccc2C1)Nc1ccc(Br)cc1 | - | - | - | 23 | - | ?
Cc1ccc(Sc2cncc3sc(C(N)=O)cc23)cc1 | . | - | . | - | . | -
O=C1CCC(C(=O)N2CCCCO2)CN1CCc1ccc(Cl)cc1 (centres undefined) | - | - | - | 20 | - | .
Cc1ccc(C)c(NC(=O)C2CCCN2S(=O)(=O)c2ccc3c(c2)CCCC(=O)N3)c1 (centres undefined) | . | . | - | . | . | .
COc1ccc(N2Cc3cccc(C(=O)Nc4ccc(C)c(C)c4)c3C2=O)cc1 | . | . | - | . | . | .
Cc1cccc(NC(=O)CSc2nccn2Cc2ccco2)c1 | - | 91 | - | 62 | - | .
CC(C)(C)NC(=O)COC(=O)c1ccccc1Nc1ccc(SC(F)F)cc1 | - | 67 | - | 55 | - | -
O=C(Cc1c(Cl)cccc1Cl)OCc1ccccn1 | - | 59 | - | 25 | - | -
CN(c1cccc(NC(=O)c2ccc(C(C)(C)C)cc2)c1)S(C)(=O)=O | - | - | - | 43.4 | - | -
Cc1cccc2c1-c1sc(C(=O)NCCCN3CCN(c4cccc(Cl)c4)CC3)cc1CO2 | . | . | - | . | . | .
O=C(N/N=C/c1ccccn1)c1ccc(Br)cc1 | - | 121.9 | - | 66.9 | ? | -
CC(C)NC(=O)N1CCN(S(=O)(=O)c2ccc3c(ccn3C)c2)CC1 | . | . | - | . | . | .
SMILES | LmPK inh | Shiga toxin inh | Tb PYK inh | Cycloheximide cs | RE007 growth inh | FBPA Giardia inh
CN(C(=O)CCS(=O)(=O)c1ccc2c(c1)oc(=O)n2C)C1CCCCC1 | - | - | - | - | - | .
CCOC(=O)CC1C(=O)NCCN1C(=S)NC(=O)c1ccccc1OC (centres undefined) | - | - | - | - | - | .
CN1CCN(/N=C/c2ccc(N(c3ccccc3)c3ccccc3)cc2)CC1 | - | - | - | - | - | -
O=C(CN1CCCCCC1)N/N=C/c1ccc2ccccc2c1 | - | 74 | - | 43 | - | ?
O=[N+]([O-])C1=CC=C2C(=NC3(CCCCC3)N2O)C1=NCCO | - | - | - | - | - | 7.1µM
CC(C)c1ccc(OC(=O)NCCO)cc1 | - | 44.1 | - | 14.7 | - | -
CC(=O)Nc1ccc(/C=C/c2ccc3c([N+](=O)[O-])cccc3n2)cc1 | - | 69.6 | - | 32.9 | - | -
COCCCNC(=O)c1ccc2c(c1)OCO2 | - | + | - | 22.9 | - | -
S=C(NCCc1ccccc1)N1CCc2ccccc2C1 | - | 116.4 | - | 67.0 | - | -
